Consider six molecules from PubChem BioAssay (Tox21).

The nature of test [1]: Human pregnane X receptor (PXR) small molecule agonists, qHTS cell viability counter screen (AID 1346977). Note: nearly all actives have a fitted effect of over 50% in size. Note: potency is the fitted concentration of half-maximal effect. The conditions noted are these: PXR-Luc HepG2 viability, CellTiter-Fluor, 24 h; series mostly up to 92.4 µM. The gist of the method: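 Measures live-cell protease fluorescence (CellTiter-Fluor) in PXR-Luc HepG2 cells treated 24hr with compounds at 37C. Cells had 5hr to attach before pin transfer of DMSO solutions.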
A general note: qHTS replaces the single test concentration by a dilution series.

Test [2] in a line: Caspase-3/7 induction in HepG2 cells by small molecules, qHTS assay (AID 1346978). Note: nearly all actives have a fitted effect of over 15% in size. The conditions noted are these: HepG2 caspase-3/7 activation, Caspase-Glo luminescence, 17 h; series mostly up to 92.4 µM. The gist of the method:
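Wild-type HepG2 cells (2,000/well) were settled 5 h at 37 C, 5% CO2, then exposed to compounds in DMSO for 17 h. Caspase-3/7 activity was read by luminescence 30 min after adding Caspase-Glo 3/7 reagent at room temperature.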

A short description of test [3]: Caspase-3/7 induction in CHO-K1 cells by small molecules, qHTS cell viability counter screen (AID 1346979). Note: nearly all actives have a fitted effect of over 35% in size. Note: potency is the fitted concentration of half-maximal effect. The conditions noted are these: CellTiter-Fluor fluorescence, 17 h; series mostly up to 92.4 µM. The gist of the method: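 In the same wells as the caspase read, viability of compound-treated wild-type CHO-K1 cells was assessed using CellTiter-Fluor, added after 16hr at 37C and measured by fluorescence following 1hr further incubation.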

Test [4] can be described thus: Caspase-3/7 induction in CHO-K1 cells by small molecules, qHTS assay (AID 1346980). Note: nearly all actives have a fitted effect of over 15% in size. Particulars: CHO-K1 caspase-3/7 induction, Caspase-Glo luminescence, 17 h; series mostly up to 92.4 µM. The gist of the method: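 Wild-type cells were seeded at 1,500 per well and settled 5 hr at 37 C, 5% CO2, then exposed to DMSO-dissolved compounds for 17 hr. Caspase-Glo 3/7 reagent was added, and luminescence was read after 30min at room temperature.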

The nature of test [5]: Caspase-3/7 induction in HepG2 cells by small molecules, qHTS cell viability counter screen (AID 1346981). Note: nearly all actives have a fitted effect of over 30% in size. Note: potency is the fitted concentration of half-maximal effect. Particulars: CellTiter-Fluor fluorescence, 17 h; series mostly up to 92.4 µM. The gist of the method:
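HepG2, WT, 2,000 cells/well; 5 hr pre-incubation 37 C/5% CO2; compound pin-transferred from DMSO; 16 hr exposure; CellTiter-Fluor, 1 hr; fluorescence read.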

The target in test [6] is Nuclear receptor subfamily 1 group I member 2 (Homo sapiens) (UniProt O75469). In words: Human pregnane X receptor (PXR) small molecule agonists, qHTS assay (AID 1346982). Note: nearly all actives have a fitted effect of over 35% in size. Particulars: PXR-Luc HepG2, CYP3A4 luciferase reporter, 24 h; series mostly up to 92.4 µM. The gist of the method:
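Luciferase signal from ONE-Glo (30 min, room temperature) measured activation of hPXR-driven CYP3A4 reporter expression in PXR-Luc HepG2 cells treated with compounds for 24 hr at 37 C.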

Test [7] has as its target Cytochrome P450 2D6 (Homo sapiens) (UniProt P10635). Briefly: Cytochrome P450 Family 2 Subfamily D Member 6 (CYP2D6) small molecule antagonists: luciferase reporter qHTS assay (AID 1671196). Note: nearly all actives have a fitted effect of over 50% in size. Note: potency is the fitted concentration of half-maximal effect. The conditions noted are these: P450-Glo CYP2D6 enzyme assay, luciferin luminescence, 1 h; series mostly up to 115 µM. An outline of the steps:
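Read-out is luminescence from luciferin formed by CYP2D6 turnover of a proluciferin substrate, recorded as relative luminescence units. Reactions ran 1 h at room temperature after NADPH regeneration solution was added.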
For orientation: In a reporter assay the amount or activity of a reporter protein is the signal.

Test [8] addresses Cytochrome P450 2C19 (Homo sapiens) (UniProt P33261). Briefly: Cytochrome P450 Family 2 Subfamily C Member 19 (CYP2C19) small molecule antagonists: luciferase reporter qHTS assay (AID 1671197). Note: nearly all actives have a fitted effect of over 65% in size. Note: potency is the fitted concentration of half-maximal effect. The conditions noted are these: P450-Glo CYP2C19 enzyme, luciferin luminescence, 1 h; series mostly up to 115 µM. The gist of the method:
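Light output is proportional to CYP2C19 activity: proluciferin substrate is converted to luciferin, then detected by a luciferin detection reagent that also stops the 1 h, 37C NADPH-driven reaction. Ketoconazole serves as positive control.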

Test [9] deals with Cytochrome P450 2C9 (Homo sapiens) (UniProt P11712). Briefly: Cytochrome P450 Family 2 Subfamily C Member 9 (CYP2C9) small molecule antagonists: luciferase reporter qHTS assay (AID 1671198). Note: nearly all actives have a fitted effect of over 50% in size. Note: potency is the fitted concentration of half-maximal effect. Particulars: P450-Glo CYP2C9 enzyme assay, luciferin luminescence; series mostly up to 115 µM. The gist of the method: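 CYP2C9 activity was measured with a P450-Glo proluciferin substrate. Enzyme–substrate mix was held with compound for 10 min at room temperature, then NADPH regeneration solution was added for 1 h at 37C. Luciferin product was read as luminescence.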
Chain of Cytochrome P450 2C9 (Homo sapiens) (P11712 whole entry, looked up): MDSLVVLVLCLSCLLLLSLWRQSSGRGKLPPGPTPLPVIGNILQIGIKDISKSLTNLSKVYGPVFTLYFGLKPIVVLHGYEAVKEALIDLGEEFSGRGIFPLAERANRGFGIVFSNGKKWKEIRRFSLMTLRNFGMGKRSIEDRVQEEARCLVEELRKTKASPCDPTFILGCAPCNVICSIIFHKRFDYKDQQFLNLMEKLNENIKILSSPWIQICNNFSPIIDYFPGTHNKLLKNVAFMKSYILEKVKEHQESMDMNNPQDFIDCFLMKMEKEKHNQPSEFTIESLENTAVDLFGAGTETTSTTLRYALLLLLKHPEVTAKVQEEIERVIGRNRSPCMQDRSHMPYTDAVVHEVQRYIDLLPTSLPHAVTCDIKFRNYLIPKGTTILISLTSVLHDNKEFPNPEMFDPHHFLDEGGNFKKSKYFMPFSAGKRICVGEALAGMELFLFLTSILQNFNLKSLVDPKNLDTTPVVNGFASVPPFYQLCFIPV

For test [10], the target named is Cytochrome P450 1A2 (Homo sapiens) (UniProt P05177). In words: Cytochrome P450 Family 1 Subfamily A Member 2 (CYP1A2) small molecule antagonists: luciferase reporter qHTS assay (AID 1671199). Note: nearly all actives have a fitted effect of over 50% in size. Note: potency is the fitted concentration of half-maximal effect. The conditions noted are these: P450-Glo CYP1A2 enzyme, luciferin luminescence, 1 h; series mostly up to 115 µM. The gist of the method:
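P450-Glo CYP1A2, 1536-well qHTS: enzyme/proluciferin substrate + cpd (DMSO), 10 min RT; NADPH regen, 1 h RT; detection reagent, 20 min; luminescence, RLU.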

Test [11] concerns the target Voltage-gated inwardly rectifying potassium channel KCNH2 (Homo sapiens) (UniProt Q12809). In words: Human Ether-a-go-go-Related Gene (hERG) channel small molecule antagonists: fluorescence cell-based qHTS assay (AID 1671200). Note: nearly all actives have a fitted effect of over 50% in size. Note: potency is the fitted concentration of half-maximal effect. Particulars: hERG-U2OS cells, FluxOR thallium flux fluorescence; series mostly up to 76.8 µM. An outline of the steps: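 Quantitative HTS in hERG-U2OS cells: thallium entry through the channel reports activity, read as continuous 480/540 nm fluorescence over 2 min after stimulus addition.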
In general terms: Block of hERG is tested as a sign of cardiac risk.

For test [12], the target named is Cytochrome P450 3A4 (Homo sapiens) (UniProt P08684). Briefly: Cytochrome P450 Family 3 Subfamily A Member 4 (CYP3A4) small molecule antagonists: luciferase reporter qHTS assay (AID 1671201). Note: nearly all actives have a fitted effect of over 50% in size. Note: potency is the fitted concentration of half-maximal effect. Particulars: P450-Glo CYP3A4 enzyme, luciferin luminescence, 1 h; series mostly up to 115 µM. The gist of the method:
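Inhibition of CYP3A4 is measured as loss of light: the enzyme converts a proluciferin substrate to luciferin, detected luminescently. Reaction ran 1 h at room temperature with NADPH regeneration after a 10 min compound preincubation.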

The target in test [13] is Acetylcholinesterase (Homo sapiens) (UniProt P22303). Briefly: Acetylcholinesterase (AChE) small molecule antagonists: colormetric cell-based qHTS assay (AID 1347395; calls by dose curve; note: nearly all actives have a fitted effect of over 30% in size; note: potency is the fitted concentration of half-maximal effect). Particulars: SH-SY5Y cells AChE activity, colorimetric (Ellman); series mostly up to 115 µM. An outline of the steps: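 Endogenous AChE of human neuroblastoma SH-SY5Y cells was measured with an Ellman-type DTNB/acetylthiocholine mix. Compound pretreatment lasted 30 min at 37 C; substrate reaction ran 90 min at 37 C.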
Chain of Acetylcholinesterase (Homo sapiens) (P22303 whole entry, looked up): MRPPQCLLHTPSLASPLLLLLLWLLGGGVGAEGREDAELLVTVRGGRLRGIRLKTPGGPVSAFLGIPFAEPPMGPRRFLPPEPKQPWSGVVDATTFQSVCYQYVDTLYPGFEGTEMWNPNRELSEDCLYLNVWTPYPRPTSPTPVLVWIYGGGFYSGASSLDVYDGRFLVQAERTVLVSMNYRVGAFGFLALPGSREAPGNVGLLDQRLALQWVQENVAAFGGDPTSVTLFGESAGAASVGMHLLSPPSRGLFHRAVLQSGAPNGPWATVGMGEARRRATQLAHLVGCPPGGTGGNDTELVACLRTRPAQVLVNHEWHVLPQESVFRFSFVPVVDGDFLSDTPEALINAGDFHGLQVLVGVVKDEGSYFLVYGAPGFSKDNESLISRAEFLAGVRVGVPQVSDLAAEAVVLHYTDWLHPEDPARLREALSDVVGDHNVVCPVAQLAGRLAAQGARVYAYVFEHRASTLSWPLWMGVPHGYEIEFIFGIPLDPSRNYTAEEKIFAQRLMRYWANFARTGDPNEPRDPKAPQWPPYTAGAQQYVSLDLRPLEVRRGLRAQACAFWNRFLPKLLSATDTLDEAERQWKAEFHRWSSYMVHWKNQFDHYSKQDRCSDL

The target is the same in test [14]. Briefly: Acetylcholinesterase (AChE) small molecule antagonists: enzyme-based qHTS assay (AID 1347397; calls by dose curve; note: nearly all actives have a fitted effect of over 55% in size; note: potency is the fitted concentration of half-maximal effect). The conditions noted are these: Potency: AChE enzyme activity inhibition; series mostly up to 115 µM. An outline of the steps: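 Recombinant human AChE, dispensed at 50 mU/mL, was preincubated with Tox21 10K compounds or DMSO vehicle for 30 min at room temperature. DTNB plus acetylthiocholine was then added, and thiocholine was measured colorimetrically after a further 10 min.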

Test [15] shares this target. In words: Acetylcholinesterase (AChE) small molecule antagonists: fluorescence cell-based qHTS assay (AID 1347398; calls by dose curve; note: nearly all actives have a fitted effect of over 50% in size; note: potency is the fitted concentration of half-maximal effect). Particulars: SH-SY5Y cells; Potency: AChE activity; series mostly up to 115 µM. The gist of the method: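 Human SH-SY5Y cells were plated overnight at 37 C, exposed to compound for 30 min at 37 C, 5% CO2, then given acetylthiocholine plus Thiolite Green for 40 min at room temperature; thiocholine fluorescence (Ex/Em 490/520 nm) reports endogenous AChE activity.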

For test [16] the target is unchanged. In words: Acetylcholinesterase (AChE) small molecule antagonists: enzyme-based qHTS assay with human liver microsomes (AID 1347399; calls by dose curve; note: nearly all actives have a fitted effect of over 60% in size; note: potency is the fitted concentration of half-maximal effect). The conditions noted are these: Potency: qHTS inhibition; series mostly up to 115 µM. The gist of the method:
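Recombinant human AChE (50 mU/mL in the enzyme mix) and human liver microsomes (0.25 mg/mL final) were preincubated with compound and NADPH (0.25 mg/mL final) for 30 min at 37 C. Acetylthiocholine/DTNB was then added; thiocholine was read colorimetrically after 10 min at room temperature.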

Where “and” joins values, the source holds several entries; their conditions need not be identical. Equal values may be shown once. Results filed as inconclusive are left out. Some structures have more than one record in an assay (separate samples or runs), and their calls can disagree. Calls of active or inactive are those of the source. Unless noted, calls come from the whole dose curve; as a rule, active = well fitted curve in the direction sought with a large enough effect in the repeat runs; inconclusive = weak or mixed curves; inactive = no such curve, though single readings can be large; an effect the other way counts as inactive or inconclusive.

Chain of Cytochrome P450 2C19 (Homo sapiens) (P33261 whole entry, looked up): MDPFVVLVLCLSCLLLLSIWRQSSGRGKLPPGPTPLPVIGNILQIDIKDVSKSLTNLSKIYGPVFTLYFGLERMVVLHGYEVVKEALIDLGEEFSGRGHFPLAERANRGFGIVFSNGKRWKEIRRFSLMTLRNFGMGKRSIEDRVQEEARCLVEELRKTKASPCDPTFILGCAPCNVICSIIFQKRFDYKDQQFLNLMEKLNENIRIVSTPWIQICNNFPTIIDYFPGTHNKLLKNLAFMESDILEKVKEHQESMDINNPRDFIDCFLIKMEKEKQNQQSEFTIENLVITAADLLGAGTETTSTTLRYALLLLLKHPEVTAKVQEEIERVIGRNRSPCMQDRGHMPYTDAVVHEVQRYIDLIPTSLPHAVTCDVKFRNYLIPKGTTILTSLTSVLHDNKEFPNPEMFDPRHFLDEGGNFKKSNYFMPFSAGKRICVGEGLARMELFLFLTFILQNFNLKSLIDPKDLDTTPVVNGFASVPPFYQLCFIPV
Chain of Cytochrome P450 1A2 (Homo sapiens) (P05177 whole entry, looked up): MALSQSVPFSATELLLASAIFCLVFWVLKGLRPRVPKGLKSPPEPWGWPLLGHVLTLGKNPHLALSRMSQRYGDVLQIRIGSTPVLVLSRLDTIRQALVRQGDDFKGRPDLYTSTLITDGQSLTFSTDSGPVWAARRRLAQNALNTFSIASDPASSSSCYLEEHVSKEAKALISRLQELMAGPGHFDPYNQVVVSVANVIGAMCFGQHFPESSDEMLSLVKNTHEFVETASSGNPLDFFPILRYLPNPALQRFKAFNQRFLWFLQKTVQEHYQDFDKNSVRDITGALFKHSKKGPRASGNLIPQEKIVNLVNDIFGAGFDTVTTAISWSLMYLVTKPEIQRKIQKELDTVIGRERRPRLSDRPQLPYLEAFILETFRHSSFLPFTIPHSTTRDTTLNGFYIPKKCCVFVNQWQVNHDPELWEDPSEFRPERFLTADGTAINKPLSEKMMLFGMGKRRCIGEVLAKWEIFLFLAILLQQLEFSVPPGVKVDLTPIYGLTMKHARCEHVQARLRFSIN
Chain of Nuclear receptor subfamily 1 group I member 2 (Homo sapiens) (O75469 whole entry, looked up): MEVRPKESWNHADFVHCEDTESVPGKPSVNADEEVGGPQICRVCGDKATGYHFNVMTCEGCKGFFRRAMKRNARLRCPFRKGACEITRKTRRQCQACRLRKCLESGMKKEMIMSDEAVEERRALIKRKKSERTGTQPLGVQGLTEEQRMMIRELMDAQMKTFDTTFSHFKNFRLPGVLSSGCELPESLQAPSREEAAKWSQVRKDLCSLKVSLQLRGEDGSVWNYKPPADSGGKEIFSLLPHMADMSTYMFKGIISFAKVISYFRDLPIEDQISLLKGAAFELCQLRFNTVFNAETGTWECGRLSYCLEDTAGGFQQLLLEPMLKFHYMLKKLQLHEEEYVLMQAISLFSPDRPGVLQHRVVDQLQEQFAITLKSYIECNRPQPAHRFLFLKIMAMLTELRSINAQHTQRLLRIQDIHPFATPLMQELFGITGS
Chain of Cytochrome P450 2D6 (Homo sapiens) (P10635 whole entry, looked up): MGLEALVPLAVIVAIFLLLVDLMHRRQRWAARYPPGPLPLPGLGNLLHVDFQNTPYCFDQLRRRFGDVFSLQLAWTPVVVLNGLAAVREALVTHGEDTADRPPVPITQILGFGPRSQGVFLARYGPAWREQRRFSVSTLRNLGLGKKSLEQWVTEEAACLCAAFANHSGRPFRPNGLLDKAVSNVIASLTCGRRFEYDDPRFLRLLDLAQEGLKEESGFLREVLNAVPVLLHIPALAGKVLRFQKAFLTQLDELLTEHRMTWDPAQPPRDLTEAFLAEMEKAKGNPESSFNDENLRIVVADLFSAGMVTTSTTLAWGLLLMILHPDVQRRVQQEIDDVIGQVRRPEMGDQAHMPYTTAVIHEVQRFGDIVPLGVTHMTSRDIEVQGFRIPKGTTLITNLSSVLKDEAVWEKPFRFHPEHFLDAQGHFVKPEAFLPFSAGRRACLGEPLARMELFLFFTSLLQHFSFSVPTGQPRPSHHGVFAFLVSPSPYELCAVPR
Chain of Voltage-gated inwardly rectifying potassium channel KCNH2 (Homo sapiens) (Q12809 whole entry, looked up): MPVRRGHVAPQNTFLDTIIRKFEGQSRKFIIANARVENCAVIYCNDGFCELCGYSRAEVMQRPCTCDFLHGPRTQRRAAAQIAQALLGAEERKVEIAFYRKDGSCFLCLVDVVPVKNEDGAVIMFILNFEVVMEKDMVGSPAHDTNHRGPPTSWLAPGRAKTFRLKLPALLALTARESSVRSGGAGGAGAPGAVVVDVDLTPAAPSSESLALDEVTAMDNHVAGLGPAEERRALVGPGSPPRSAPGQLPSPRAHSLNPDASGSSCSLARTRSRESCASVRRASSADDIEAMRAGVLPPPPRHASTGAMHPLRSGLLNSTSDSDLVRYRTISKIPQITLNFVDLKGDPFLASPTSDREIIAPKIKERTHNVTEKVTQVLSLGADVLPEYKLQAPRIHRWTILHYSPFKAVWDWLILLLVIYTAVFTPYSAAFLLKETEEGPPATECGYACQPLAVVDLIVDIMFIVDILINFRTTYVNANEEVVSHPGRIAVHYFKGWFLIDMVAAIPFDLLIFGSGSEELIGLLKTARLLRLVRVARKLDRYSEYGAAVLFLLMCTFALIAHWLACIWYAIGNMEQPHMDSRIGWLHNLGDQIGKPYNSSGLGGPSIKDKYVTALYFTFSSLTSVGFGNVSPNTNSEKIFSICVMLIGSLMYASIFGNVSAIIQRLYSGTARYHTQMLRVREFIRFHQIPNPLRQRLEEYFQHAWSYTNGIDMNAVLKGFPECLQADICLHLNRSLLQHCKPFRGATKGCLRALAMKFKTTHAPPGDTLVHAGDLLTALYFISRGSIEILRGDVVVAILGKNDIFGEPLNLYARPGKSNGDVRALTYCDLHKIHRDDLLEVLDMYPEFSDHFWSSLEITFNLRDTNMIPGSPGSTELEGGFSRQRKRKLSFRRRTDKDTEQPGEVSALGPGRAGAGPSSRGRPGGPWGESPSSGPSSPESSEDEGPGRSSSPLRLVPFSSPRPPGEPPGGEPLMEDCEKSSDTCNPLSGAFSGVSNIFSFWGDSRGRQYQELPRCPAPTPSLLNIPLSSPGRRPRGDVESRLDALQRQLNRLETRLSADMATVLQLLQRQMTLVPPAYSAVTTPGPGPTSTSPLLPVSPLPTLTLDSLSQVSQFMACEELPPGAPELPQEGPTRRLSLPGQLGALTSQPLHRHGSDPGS
Chain of Cytochrome P450 3A4 (Homo sapiens) (P08684 whole entry, looked up): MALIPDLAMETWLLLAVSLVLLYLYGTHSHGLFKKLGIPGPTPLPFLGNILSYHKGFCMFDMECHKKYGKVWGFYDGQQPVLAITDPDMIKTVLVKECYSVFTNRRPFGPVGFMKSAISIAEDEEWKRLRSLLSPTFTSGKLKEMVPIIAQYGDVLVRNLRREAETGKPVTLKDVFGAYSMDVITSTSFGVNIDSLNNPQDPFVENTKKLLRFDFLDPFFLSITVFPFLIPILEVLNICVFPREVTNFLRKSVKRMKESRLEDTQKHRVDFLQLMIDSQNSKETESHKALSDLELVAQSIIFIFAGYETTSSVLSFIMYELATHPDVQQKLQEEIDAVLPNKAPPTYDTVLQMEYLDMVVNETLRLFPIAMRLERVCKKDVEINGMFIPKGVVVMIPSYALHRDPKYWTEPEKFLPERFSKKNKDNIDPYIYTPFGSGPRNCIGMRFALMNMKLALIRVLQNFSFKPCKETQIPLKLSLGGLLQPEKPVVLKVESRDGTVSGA

As for `CCNCC`, the Potency entry in [1], in test [2], in test [3], in [4], in test [5] and in test [6] was “inactive” each time. Further, the Potency result in [7], in [8], in test [9], in test [11] and in test [12] was “inactive” throughout. Besides, in [10], the Potency entry was “inactive and 28.3 µM (active)”.

For `CC1(C)Cc2cccc(O)c2O1`, the Potency entry in test [1], in test [2], in test [3], in [4], in test [5] and in test [6] was “inactive” throughout. The Potency entry in test [13], in [14], in test [15], in [16], in test [7] and in [8] was “inactive” each time. Also, the Potency entry in test [9], in test [11] and in test [12] was “inactive” throughout.

Consider `N#CCCCCC#N`, for which the Potency result in test [1], in test [2], in [3], in test [4], in test [5] and in [6] was “inactive” each time. The Potency entry in [13], in [14], in [15], in test [16], in test [7] and in test [9] was “inactive” in each case. For the same molecule, the Potency entry in test [11] and in test [12] was “inactive” in each case. The Potency in test [8] is 72.5 µM (active) and inactive.

For the molecule `CCC[CH2][Sn]([Cl])([Cl])[CH2]CCC`, the Potency was 501 nM (active) and 1.37 µM (active) in test [1]; 220 nM (active) and 154 nM (active) in test [3]; 4.38 µM (active) and 7.7 µM (active) in [5]; 36 µM (active) in test [7]; 8.07 µM (active) and 22.4 µM (active) in test [8]; 36 µM (active) in [9]. Besides, the Potency in test [11] was 39.4 µM (active) and 17.4 µM (active). In addition, the Potency result in test [2], in [4], in test [13], in test [14], in test [15] and in test [16] was “inactive” throughout. In addition, the Potency result in test [10] and in test [12] was “inactive” each time.

For `COc1ccc(CO)cc1`, the Potency entry in [1], in test [2], in test [3], in [4], in test [5] and in test [11] was “inactive” each time.

Take `CCOP(=S)(OCC)OP(=S)(OCC)OCC`: the Potency result in [1], in [2], in test [3], in test [4], in [5] and in test [6] was “inactive” each time. The Potency entry in test [7] and in test [11] was “inactive” throughout. Moreover, the Potency is 8.18 µM (active) and 5.03 µM (active) in test [13]; 72.9 µM (active) and 79.6 µM (active) in test [14]; 10.3 µM (active) and 11.2 µM (active) in test [15]; 36.5 µM (active) and 20 µM (active) in test [16]; 8.18 µM (active) and 17.8 µM (active) in test [8]; 32.6 µM (active) and 35.6 µM (active) in [9]. Besides, in [12], the Potency is 32.6 µM (active) and 39.9 µM (active).
